Results published in PubChem BioAssay AID1345083 (National Center for Advancing Translational Sciences (NCATS), 2018).
Hit rate of the full screen: of about 94,000 compounds, about 6,200 (6.6%) were called active. Roughly 31% stayed inconclusive and do not appear here. Many of the other results were omitted from the sample, so actives are more common in it than they were. A number with no mark means an inactive call. The call rests on the fitted dose curve; in most records, active means well fitted inhibition curve with a large enough effect; inconclusive means small, poorly fitted or top-dose-only effect; inactive means flat fitted curve, though single readings scatter.

assay: Cytotoxic Profiling in HEK 293 Cell Line of Diverse Libraries Using Quantitative High-Throughput Screening; conditions: HEK 293 viability, ATP luminescence (CellTiter-Glo), 48-72 h; series mostly up to 115 µM; activity change, negative = cytotoxicity: at the top concentration; further: nearly all actives have a fitted effect of over 60% in size
Summary of the method: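 Read-out: CellTiter-Glo ATP luminescence. Cells: HEK 293, 250 cells/well. Exposure: 48 or 72 hr, 37 degree Celsius.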
On the % scale 0 is the no-effect control and ±100 the full control effect; potency means the concentration at half of the fitted maximal effect.

| SMILES | outcome | activity change, negative = cytotoxicity | Potency |
| --- | --- | --- | --- |
| CC(=O)c1c(C)nn(CC(=O)N2CCC(c3cc(C(C)C)n[nH]3)CC2)c1C |  | 2.16% |  |
| O=C(CCC1CCN(C(=O)c2ccccc2F)CC1)Nc1cccc(Cl)c1 |  |  | 12.6 µM (active) |
| CC1CCN(C(=O)CCNc2c(-c3ccc(F)cc3)nc3cnccn23)CC1 |  | -22.5% |  |
| CCn1c(C2CCCNC2)nn(Cc2ccc(C(=O)NC)o2)c1=O (stereo not drawn) |  | 0.0264% |  |
| O=C(NCc1ccc2c(c1)OCO2)C1CN(C2CCCCC2)C(=O)N1 (stereo not drawn) |  | -24.3% [at 172 µM] |  |
| O=C(Cc1cccc(Cl)c1)N1CCC2(CN[S+](=O)([O-])c3cccnc3O2)C1 (stereo not drawn) |  | 4.07% |  |
| Cc1nonc1OCCNC1CCC2(CCNCC2)CC1 |  | -20.4% |  |
| COc1ccc(CN2CCc3ncc(C(=O)NCCOc4ccccc4)n3CC2)cn1 |  | -25.6% [at 172 µM] |  |
| Cc1ncccc1C(=O)N1CCC2(CC1)CC(CO)N(C(=O)c1ccccc1)C2 (stereo not drawn) | inactive |  |  |
| Cc1cc(C)n(CC(=O)N2CCCC3(C2)Nc2cccnc2NC3=NC2CCCC2)n1 (stereo not drawn) |  | -12.2% |  |
| Cc1ccc(S(=O)(=O)Cc2noc([C@@H]3C[C@@H](O)CN3Cc3cccs3)n2)cc1 |  | -16.9% [at 172 µM] |  |
| CC[C@H]1CN(S(C)(=O)=O)CC[C@H]1CC(=O)NCc1cccc2ccccc12 |  | -26% [at 172 µM] |  |
| O=S(=O)(c1ccccc1)N1CCN(c2ccnc3ccnn23)CC1 |  | -19.4% |  |
| O=C(NC1CCN(Cc2ccc(F)c(F)c2)CC1)c1ccc2nccn2c1 |  |  | 44.7 µM (active) |
| CN1CCCN(C(=O)c2cc(F)ccc2F)c2ccccc21 |  | -29.6% |  |
| CCC1CN(C(=O)c2ccc(C#CC(C)(C)O)o2)CCN1C(C)C (stereo not drawn) |  | -18.1% |  |
| COc1cc2c(cc1C(=O)N1CCC3(CCCN(C)C3=O)C1)CCC2 (stereo not drawn) | inactive |  |  |
| Cc1cnc(C(=O)NC2CC(c3nnc(CO)n3C3CC3)C2)[nH]1 (stereo not drawn) |  | 4.88% |  |
| N#Cc1ccc(CN2CC3CCC(C2)N3c2ccc(C(F)(F)F)cc2)cc1 |  | 1.8% |  |
| CNC(=O)c1cc(C)nc2onc(C3CCCN3C(=O)c3ccccc3OC)c12 (stereo not drawn) |  | 0.24% |  |
| COC(=O)c1cccc2nc([C@H]3CCN(Cc4ccccc4)C3)oc12 |  |  | 79.4 µM (active) |
| CNC(=O)[C@@H]1C[C@@H](n2cc(CN(C)C(=O)Nc3ccc(C)c(C)c3)nn2)CN1 | inactive |  |  |
| Cc1nn(CCO)cc1-c1c(-c2ccccc2)ncn1CC(=O)O |  | -9.19% |  |

| SMILES | outcome | activity change, negative = cytotoxicity | Potency |
| --- | --- | --- | --- |
| Cc1cccc(CC(=O)N2CCC(c3n[nH]c(=O)n3-c3ccccc3)CC2)c1 |  | 2.17% |  |
| Cc1noc(C)c1[S+](=O)([O-])NC1CCN(Cc2cccc(-c3ccc(F)c(F)c3)c2)CC1 |  |  | 25.1 µM (active) |
| C#CCNC(=O)C[C@@H]1O[C@H](CNC(C)=O)[C@@H](O)[C@H]1O | inactive [at 230 µM] |  |  |
| O=C(Nc1ccc(F)cc1)c1cn2cc(-c3ccc(C(F)(F)F)cc3)sc2n1 |  | -0.955% |  |
| CCOc1ccccc1CN1CCC2(CCN(C(=O)c3cccc(Cl)c3)CC2)Oc2ccccc21 |  | -12.9% |  |
| COCc1nncn1C1CCN(C(=O)c2ccccc2OC(F)(F)F)CC1 |  | 3.04% |  |
| O=C(NCc1ccc(Cl)nc1)c1cn2c(n1)CN([S+](=O)([O-])c1cccc(C(F)(F)F)c1)CC2 |  | -16.9% |  |
| Cc1cc(Cl)ccc1-c1ccc(CN)cc1 |  |  | 31.6 µM (active) |
| Cc1ccc(C(=O)N2CCC(c3nn(-c4ccccc4)c(=O)[nH]3)CC2)cc1 |  | -28.8% |  |
| CC1(C(=O)NCc2ccc3c(c2)OCO3)CCc2cnc(NCc3ccccc3)nc21 (stereo not drawn) |  |  | 70.8 µM (active) |
| CN(C)C(=O)N1CCCC(C(=O)N2CCC(N3Cc4cccn4C3=O)CC2)C1 (stereo not drawn) | inactive |  |  |
| CCc1nc2c(=O)n(CC(=O)NCc3cc(C)ccc3C)nc(C)c2s1 |  | -19.2% |  |
| Cc1noc(C)c1S(=O)(=O)N1CCCN(c2nc3ncccc3o2)CC1 |  | 0.408% |  |
| OC1(CN2CCC(CCn3cccn3)CC2)CNCCOC1 (stereo not drawn) |  | -5.79% |  |
| COc1ccc2nc(C[C@@H]3C[C@@H](C(C)C)[C@H](CNC(=O)CC(C)(C)CC(=O)O)C=C3C)[nH]c2c1 |  | -19.4% |  |
| O=C(N[C@H]1[C@H](O)[C@H](O)C[C@@H]1c1ccncc1)c1ccccn1 |  | -11.5% [at 172 µM] |  |
| COc1cccc(-c2ccnc3nc(Cc4cc(F)cc(F)c4)nn23)c1 |  |  | 39.8 µM (active) |
| Cc1cc(=O)n(CC(=O)Nc2cccc(Cl)c2C)c(N2CCc3ccccc3C2)n1 |  | 1.27% |  |
| CCOc1ccc2c(n1)CCN(C(=O)Nc1ccc(OC)cc1C)C2 |  | -5.05% |  |
| O=C(NCc1cccnc1)C1CCCN(c2cnn(Cc3ccccc3)c(=O)c2)C1 (stereo not drawn) |  | -21.1% |  |
| Cc1ccc(S(=O)(=O)N(C)Cc2ccccc2C(F)(F)F)cc1 |  |  | 70.8 µM (active) |
| COc1ccccc1N1CCN(C(=O)Cn2c(N3CCc4ccccc4C3)nc(C)cc2=O)CC1 |  |  | 35.5 µM (active) |
| CC1(c2ccccc2)N(Cc2ccccc2)C(=O)OC12CCN(c1ccncc1)CC2 (stereo not drawn) |  |  | 89.1 µM (active) |

| SMILES | outcome | activity change, negative = cytotoxicity | Potency |
| --- | --- | --- | --- |
| O=C(NC1CCCc2c1[nH]c1c(Cl)cccc21)c1ccco1 (stereo not drawn) |  |  | 44.7 µM (active) |
| CCOCc1nc(C2CCCN(C(=O)NC(C)C)C2)no1 (stereo not drawn) |  | 6.9% |  |
| COCCOCc1nc(C2CCCCN2C(=O)Nc2ccc(F)cc2F)no1 (stereo not drawn) |  | 0.297% |  |
| C#CCN[C@@H]1C[C@@H]2c3[nH]c4ccccc4c3C[C@@H](C(=O)OC)N2[C@H](c2ccc(F)cc2)C1 |  |  | 31.6 µM (active) |
| O=C(NCc1c[nH]c2ncccc12)c1ccccc1F |  | -18.3% [at 172 µM] |  |
| O=C(Cc1cccnc1)N1CCCC(c2nc(CCOCC3CCCC3)no2)C1 (stereo not drawn) |  | -14.1% |  |
| COc1ccc(C(=O)N2CCc3n[nH]c(=O)n3CC2)cc1F |  | -2.48% |  |
| COCCNC(=O)C1CCCN(Cc2cccc(-c3cccs3)c2)C1 (stereo not drawn) |  | -13.6% |  |
| Cc1noc(C)c1[S+](=O)([O-])N(C)Cc1cccn1C | inactive |  |  |
| COc1ccc(-c2ccc(C(=O)NCc3ccc(F)cc3)cc2)nn1 |  | -8.21% [at 172 µM] |  |
| COc1ncc(CN2CCc3ncc(C(=O)Nc4ccccc4)n3CC2)cn1 |  | 3.76% [at 172 µM] |  |
| Cn1ccc(Nc2nccc3c(=O)cc(-c4ccccn4)oc23)n1 |  | -16.5% [at 172 µM] |  |
| Cc1oc2c(c1C(=O)NC1CCN(C)CC1)CN(C)CC2 |  | 1.61% |  |
| CC(=O)N1CCC2(CC1)CN(C(=O)Cc1cccc(Cl)c1)CCO2 |  | 0.172% |  |
| COC(=O)[C@@H]1Cc2ncn(Cc3ccc(OC)cc3)c2CN1S(C)(=O)=O |  | -6.58% [at 172 µM] |  |
| Cc1cnc(C(=O)N[C@@H]2CCC[C@@H]2C(=O)Nc2ccc3c(c2)OCCO3)cn1 |  | -7.64% |  |
| O=C(NC1C[C@H]2CC[C@@H](C1)N2S(=O)(=O)c1ccc2c(c1)OCCO2)c1ccc(F)cc1 (stereo partly drawn) |  | -20.7% |  |
| COC(=O)N1CCCC(C(=O)N2CCC3(CC2)CC(=O)Nc2ccccc2O3)C1 (stereo not drawn) |  | -25.2% |  |
| O=[S+]([O-])(Nc1cccnc1)c1ccc2c(c1)OCCN(Cc1cscn1)C2 |  | -16.3% [at 172 µM] |  |
| CN(C)CC1(O)CCC2(CCN(C(=O)c3ccc4ccccc4n3)CC2)CC1 |  | -3.02% |  |
| COc1ccc(Nc2ccnc(N3CCCC(C(=O)NCc4ccc(C(F)(F)F)cc4)C3)n2)cc1 (stereo not drawn) |  |  | 20 µM (active) |
| CCNC(=O)[C@@H]1C[C@H](n2cc(CN(C)C(=O)OC)nn2)CN1 |  | 0.184% |  |
